Screens: PubChem, National Center for Advancing Translational Sciences (NCATS)
FLuc modulator: qHTS profiling assay for firefly luciferase inhibitor/activator using purifed enzyme and Km concentrations of substrates (counterscreen for miR-21 project). Luciferin 4-monooxygenase (Photinus pyralis), P08659. purified FLuc, Km substrates, luminescence inhibition. Potency, µM (doses to about 57.5 µM), for the others: at the top dose activity change, negative = inhibition, usual class: inhibitors. actives 6.9% (n = 360,000). AID 588342, 2011;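 also: plate controls were vehicle for no effect and reference inhibitor for full effect; nearly all actives have a fitted effect of over 55% in size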
Target sequence (P08659 whole entry, looked up): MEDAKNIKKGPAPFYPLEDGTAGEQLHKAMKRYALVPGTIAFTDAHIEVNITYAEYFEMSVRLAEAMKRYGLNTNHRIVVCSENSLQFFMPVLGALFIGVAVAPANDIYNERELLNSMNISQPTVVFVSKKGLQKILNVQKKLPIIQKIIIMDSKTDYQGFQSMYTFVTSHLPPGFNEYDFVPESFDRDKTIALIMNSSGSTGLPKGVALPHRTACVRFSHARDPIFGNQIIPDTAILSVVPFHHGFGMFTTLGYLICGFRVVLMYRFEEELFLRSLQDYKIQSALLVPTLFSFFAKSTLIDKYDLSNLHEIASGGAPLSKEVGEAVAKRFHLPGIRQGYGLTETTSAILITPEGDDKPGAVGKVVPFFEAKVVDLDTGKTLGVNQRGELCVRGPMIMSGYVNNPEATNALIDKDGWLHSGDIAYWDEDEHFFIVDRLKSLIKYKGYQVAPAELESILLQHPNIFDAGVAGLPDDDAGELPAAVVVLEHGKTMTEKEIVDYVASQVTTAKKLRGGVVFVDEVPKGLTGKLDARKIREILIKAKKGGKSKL
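Purified P. pyralis luciferase, 10 nM final, with Km-level 10 uM D-luciferin and 10 uM ATP in 50 mM Tris acetate pH 7.5, 10 mM Mg acetate, 0.01% Tween-20, 0.05% BSA; 6-point qHTS titration about 60 µM downward; luminescence read.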
NPC1 promoter act: qHTS Assay for NPC1 Promoter Activators | Potency, µM (doses to about 9.22 µM), for the others: at the top dose activation, hits mostly activators | AID 485313, 2010 | Huh7 NPC1 promoter luciferase reporter, 24 h | actives 2.4% (n = 320,000); also: % of control where 0% means no effect; nearly all actives have a fitted effect of over 60% in size
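Compounds in DMSO were transferred onto Huh7 NPC1-luciferase reporter cells pre-incubated 2 h; after 24 h at 37 °C, Amplite reagent was dispensed and luminescence recorded 10 min later.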
ELG1 repair inh: qHTS screen for small molecules that inhibit ELG1-dependent DNA repair in human embryonic kidney (HEK293T) cells expressing luciferase-tagged ELG1 | HEK293T ELG1-luciferase reporter, luminescence, 16 h; DNA damage induced by 5-fluorouridine | actives 2.3% (n = 330,000) | Potency, µM (titrated, usually from 46.1 µM), without a hit: at the top dose activity change, negative = inhibition, most hits filed as inhibitors | AID 504467, 2011; also: % is scaled to controls: 0 for no effect and ±100 for the full control effect; nearly all actives have a fitted effect of over 55% in size
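Luminescence from the luciferase reporter, measured 30 min after ONE-Glo reagent at room temperature, was the read-out. Beforehand, 2,000 cells per well were exposed for 16 hr at 37 °C to 5-fluorouridine together with compound or vehicle.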
ELG1 genotox: qHTS screen for small molecules that induce genotoxicity in human embryonic kidney (HEK293T) cells expressing luciferase-tagged ELG1. HEK293T ELG1-luciferase reporter, luminescence, 16 h. Potency, µM (top dose mostly 46 µM), inactives show at the highest dose activity change, positive = activation, usual class: activators. actives 1.3% (n = 330,000). AID 504466, 2011; also: % of control where 0% means no effect; nearly all actives have a fitted effect of over 60% in size
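After overnight (16 hr) compound treatment at 37 °C, ELG1-luciferase HEK293T cells were lysed with ONE-Glo; luminescence quantified 30 min later at room temperature.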
SMN2 splice enh: qHTS Assay for Enhancers of SMN2 Splice Variant Expression | actives 2.8% (n = 210,000) | Potency, µM (titrated, usually from 46.1 µM), for the others: top-dose activity change, positive = activation, actives largely listed as activators | HEK293 SMN2-luciferase splicing reporter, luminescence, 30-36 h; also: % of control where 0% means no effect; nearly all actives have a fitted effect of over 55% in size
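HEK293 cells carry an SMN2 minigene-luciferase reporter in which exon 7 inclusion puts luciferase in frame. Cells were seeded at 2000 cells/well, attached for 10-12 hours, then exposed to compounds for 30-36 hours at 37C before ONE-Glo luminescence.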
Rab9 prom act: qHTS Assay for Rab9 Promoter Activators | Huh7 Rab9 promoter-luciferase reporter, luminescence, 24 h | Potency, µM (highest dose often 9.22 µM), for inactives: at the highest dose activation, negative = inhibition, usual class: activators | actives 2.8% (n = 320,000); also: % of control where 0% means no effect; nearly all actives have a fitted effect of over 60% in size
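Cells were plated at 1500 per well in reduced-serum medium with 10% FBS and left 2 h. Compound in DMSO was then added for 24 h at 37 °C. Reporter signal was read by luminescence after 10 min with luciferase detection reagent.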
* hit, by the source's call; ? = inconclusive; . = no result given; [ ] = another dose, or the depositor's remark. Sampled rows, rich in hits. Any-hit rate of the full collection: about 9.4%. Calls follow the shape of the dose curve; as a rule, active = well fitted curve in the direction sought with a large enough effect; inconclusive = small, poorly fitted or top-dose-only effect, or another doubt; inactive = no such curve, though single readings can be large; an effect the other way counts as inactive or inconclusive. Potency is read from the fitted curve at half-maximal effect.

SMILES	FLuc modulator	NPC1 promoter act	ELG1 repair inh	ELG1 genotox	SMN2 splice enh	Rab9 prom act
COc1ccc(/C=C2\CC/C(=C\c3ccc(OC)cc3OC)C2=O)c(OC)c1	?	14%	13%	?	-27%	21%
CC(C)c1ccc(O)c(NC(=S)NC(=O)c2ccc3c(c2)OCO3)c1	6.7µM*	2.2µM*	?	22%	.	?
CCOc1ccc2nc(N3CCCC(C(=O)Nc4c(C)cccc4C)C3)sc2c1 (stereo not given)	?	.	.	.	26%	.
CC(C)(C)c1ccc(OCC(=O)Nc2cccc(S(=O)(=O)NC3=NCCCCC3)c2)cc1	11µM*	-1%	1%	0%	.	-1%
O=C(CN1C(=O)COc2ccc(S(=O)(=O)N3CCCCCC3)cc21)N1CCN(c2ccc(Cl)cc2)CC1	-8%	.	.	.	11%	.
CCc1c(C)c2ccc(O)c(CN3CCN(c4cc(Cl)ccc4C)CC3)c2oc1=O	-10%	.	.	.	.	.
O=C(c1ccc2c(c1)N(Cc1ccccc1)C(=O)c1ccccc1S2(=O)=O)N1CCN(c2ccccc2)CC1	-5%	.	.	.	2%	.
Cc1ccc(-c2cc(NC(=O)c3ccccc3Cl)on2)cc1	?	.	.	.	13µM*	.
CCCOc1ccc2cc(-c3ccccn3)c(=O)oc2c1	0.24µM*	?	?	?	0.79µM*	0.45µM*
CC(C)(C)NC(=O)/C=C/c1ccc(C(F)(F)F)cc1	27µM*	-4%	?	5%	-28%	-7%
Cc1ccccc1CNC(=O)C(=O)NCC(c1cccs1)S(=O)(=O)c1ccc(Cl)cc1 (stereo not given)	1%	.	.	.	.	.
COc1ccc(NC(=O)C2=Cc3ccccc3OC2)cc1	1.5µM*	0.4µM*	?	0.52µM*	7.9µM*	0.56µM*
Cc1ccc(C(=O)COC(=O)c2ccco2)cc1C	1.5µM*	1%	?	23µM*	.	13%
COc1cc(OC)cc(C(=O)NCCOc2ccccc2)c1	?	1.6µM*	?	12µM*	26%	1µM*
CCOc1cc(-c2ccc(OC(=O)c3ccc(Cl)cc3)c(OC)c2)cc(=O)c2c(C)oc(C)c12	-7%	.	.	.	.	.
CCc1noc(C)c1C(=O)Nc1nc2c(C)cccc2s1	?	3%	15%	1%	.	1%
O=C(c1cn(-c2ccccc2)nc1-c1cccs1)N1CCN(c2ccccc2)CC1	?	17%	6%	4%	5%	-3%
O=C(O)COc1ccc(/C=C/c2nc(-c3ccccc3O)n[nH]2)cc1	11µM*	-5%	-21%	-6%	.	-2%
CCOc1ccc(CC(=O)Nc2c(C(=O)c3ccc(F)cc3)oc3ccc(Cl)cc23)cc1OCC	-2%	.	.	.	-5%	.
Cc1ccc(-n2ncc3c(Nc4ccc5c(c4)OCCO5)ncnc32)cc1Cl	-18%	.	.	.	.	.
COc1ccc2cc(C(=O)N(C)CC(=O)Nc3ccccc3Br)ccc2c1	21µM*	11%	?	1%	.	26%
COc1ccc(NC(=O)CSc2c3c(nc4ccc(Cl)cc24)CCCC3)cc1Cl	-3%	.	.	.	-4%	.
O=[N+]([O-])c1ccc(C2=Nn3c(nnc3-c3ccc(Cl)cc3)SC2)o1	.	.	.	.	-6%[9.22 µM]	.
Nc1nn(-c2ccccc2)nc1C(=O)OCc1ccccc1Br	?	.	.	.	-1%	.
O[C@@H](c1cc(-c2ccccc2)nc2c1ccc1ccccc12)C1CCCCN1 (stereo not given in full)	.	.	.	.	-5%[9.22 µM]	.
SMILES	FLuc modulator	NPC1 promoter act	ELG1 repair inh	ELG1 genotox	SMN2 splice enh	Rab9 prom act
CC(C)Cn1c(=O)c2sccc2n2c(CCCC(=O)NCCc3ccc(Cl)cc3)nnc12	-7%	.	.	.	.	.
CC(=O)c1ccc(Nc2nc3ccccc3nc2NS(=O)(=O)c2cccs2)cc1	19µM*	0%	12µM*	-14%	.	-4%
COc1ccc(CNC(=O)c2cc3c(=O)oc4ccc(C)cc4c3s2)c(OC)c1	-2%	.	.	.	2%	.
Cc1ccccc1NC(=O)c1ccc(Nc2c([N+](=O)[O-])cc([N+](=O)[O-])c3ccccc23)cc1	2%	-8%	18µM*	-13%	-75%	-13%
COc1cc(SC)ccc1C(=O)NCCc1ccccc1	6µM*	3.5µM*	?	?	10µM*	3.5µM*
CN(C)C(/C=C/Nc1ccc(F)cc1F)=C(C#N)C#N	-1%	1%	8%	1%	2%	17%
Cc1ccccc1-n1c(SCC(=O)c2cc(C)n(C)c2C)nnc1-c1ccncc1	-4%	-2%	11µM*	-10%	-24%	-1%
CC(C)(C)c1ccc(/C=N/n2cnnc2)cc1	19µM*	1%	14%	8%	12%	-8%
O=C(CNC(=O)c1ccc(Br)cc1)c1ccc(Br)cc1	3%	-2%	6%	2%	.	8%
Cc1ccc(C)c(NC(=O)CSc2nnc(-c3ccccc3)n2N)c1	2%	1%	-1%	-6%	-13%	-9%
Cc1ccc(OCCOc2ccc(Cl)cc2Cl)c([N+](=O)[O-])n1	17µM*	?	?	?	-14%[1.84 µM]	27%
O=C(/C=C/c1ccc([N+](=O)[O-])cc1)NC1CC2CCC1C2 (stereo not given)	?	-1%	11%	9%	15%	13%
COc1ccc(CN2CCN(C(=O)c3ccc(S(=O)(=O)N4CCCCCC4)cc3)CC2)cc1F	-1%	-16%	6.5µM*	-7%	.	-26%
O=C(N/N=C/c1nn(-c2ccccc2)cc1-c1ccccc1)c1ccncc1	9.5µM*	2%	?	-1%	?	-2%
COc1ccc(C(=O)CSc2nccn2C)c(OC)c1	13µM*	4µM*	?	?	.	3.5µM*
CCOc1ccc(N(C)S(=O)(=O)c2ccc(C)c(C(=O)N3CCN(Cc4ccc5c(c4)OCO5)CC3)c2)cc1	.	.	16µM*	-8%	.	.
O=C(CNC(=O)c1ccccc1F)N/N=C/c1ccc2c(c1)OCO2	17µM*	?	?	?	.	?
COc1ccccc1N1CCN(C(=O)c2cc(-c3ccc4c(c3)OCO4)on2)CC1	?	1%	2%	-6%	8%	-1%
CCOC(=O)N1CCN(CC(=O)Nc2nc3ccc(OC)cc3s2)CC1	-10%	-1%	15µM*	-4%	.	2%
Cc1cccc(NC(=O)Cc2noc3ccccc23)c1C	-15%	1%	?	5%	17%	12%
COc1cc(Nc2nc(-c3ccccc3)c3cc(C)ccc3n2)cc(OC)c1OC	17µM*	-4%	?	-2%	15%	2%
C/C(=N/S(=O)(=O)c1ccc(Cl)c(Cl)c1)OCC(C)(C)C	.	.	.	.	-2%[9.22 µM]	.
CC(C)(CNC(=O)/C=C/c1ccc(F)cc1)CNC(=O)/C=C/c1ccc(F)cc1	?	3%	23µM*	-9%	35%	16%
O=C(Nc1cccc(S(=O)(=O)c2cccc(NC(=O)c3ccco3)c2)c1)c1ccco1	0%	-19%	23µM*	-12%	.	-21%
